Test results taken from PubChem BioAssay AID602399 (Sanford-Burnham Center for Chemical Genomics, 2012).
Screen size: about 360,000 compounds; about 2,800 (0.78%) were called active. Shown is part of a subset that was picked to be rich in actives. A number with no mark means an inactive call. Rule as the data show it: active = inhibition above about 26%; inactive = the rest.

What follows are compounds tested on Nicotinate-nucleotide adenylyltransferase NadD (Staphylococcus aureus N315) (assay: S. aureus NadD enzyme activity blockers – biochemical, colorimetric, uHTS, primary screen (AID 602399)). Settings: purified NadD enzyme, colorimetric absorbance read-out; at 20 µM; active compounds read high.

Row | SMILES | inhibition
1 | C/C(=N\NC(=O)c1ccc(NS(=O)(=O)c2cccs2)cc1)c1ccc2ccccc2c1 | 11.2%
2 | COc1ccc(-n2c(SCC(=O)Nc3sc4c(c3C#N)CCCC4)nnc2-c2ccc(O)cc2)cc1 | 33.1% (active)
3 | CC(=O)Nc1cccc(C(=O)OCC(=O)c2ccc3c(c2)OCO3)c1 | -7.21%
4 | COc1ccc2sc(-c3ccc(S(C)(=O)=O)cc3)c(C#Cc3cncn3C)c2c1 | 0.758%
5 | CCn1c(=N)c(S(=O)(=O)c2ccc(F)cc2)cc2c(=O)n3ccccc3nc21 | 7.46%
6 | C=CCN1C(=O)C(Cc2ccc(OCC)cc2)SC1=Nc1ccc(C(=O)O)cc1 (stereo not drawn) | -1.51%
7 | COc1cccc(-n2c(=S)sc3c(=O)n(-c4ccccc4OC)c(SCC4OCCO4)nc32)c1 | -4.72%
8 | Cc1cc(C)c2nc(-c3cccnc3)cc(C(=O)Nc3ccc(S(=O)(=O)Nc4onc(C)c4C)cc3)c2c1 | 42.3% (active)
9 | Cc1cc(N=Nc2ccc3ccccc3c2)ccc1O | -20.6%
10 | OC(c1ccc(F)cc1)c1ncc(-c2cccc(C(F)(F)F)c2)[nH]1 (stereo not drawn) | 0.456%
11 | CC(C)(C)C(=O)CCN1C(=O)C2(OCCO2)c2ccccc21 | -0.902%
12 | CCn1cc(C(=O)NC2CCCCCC2)c(=O)c2cc(S(=O)(=O)N3CCCCC3)ccc21 | -1.8%
13 | CC1C(=O)N(Cc2cn(Cc3ccco3)nn2)CCS(=O)(=O)N1Cc1ccc(-c2cccc(CO)c2)cc1 (stereo not drawn) | -3.23%
14 | Cc1oc2c(C)c3oc(=O)c(CC(=O)N[C@@H](CC(C)C)C(=O)N[C@@H](Cc4ccccc4)C(=O)O)c(C)c3cc2c1C | 35.9% (active)
15 | Oc1ccc(C2Nc3cccc4cccc(c34)N2)cc1 | 57.7% (active)
16 | O=C(Nc1ccc(S(=O)(=O)Nc2nccs2)cc1)c1cc(=O)[nH]c2ccccc12 | -0.912%
17 | CCc1nn(CCCC(=O)Nc2ccc(C)c(C)c2)c(=O)c2cc3occc3n12 | 5.14%
18 | Cc1ccsc1/C=N/n1c(=S)[nH]nc(C)c1=O | 1.04%
19 | CN(C)c1ccc(-n2cccc2/C=C2/SC(=Nc3ccc(F)cc3)NC2=O)cc1 | 24.9% (active)
20 | COc1ccccc1OCCOc1ccc(/C=C2\C(=N)N3N=C(C)SC3=NC2=O)cc1 | 29% (active)

Row | SMILES | inhibition
21 | O=S(=O)(c1ccc(Cl)cc1)N1CCCN(c2ccc(C(F)(F)F)cn2)CC1 | -6.85%
22 | C=CC1=C(C(=O)O)N2C(=O)[C@@H](NC(=O)/C(=N/OCC(=O)O)c3csc(N)n3)[C@H]2SC1 | 94.8% (active)
23 | COc1cccc(-c2nn(-c3ccccc3)cc2/C=C(\C#N)C(=O)NCCCn2ccnc2)c1 | 29.3% (active)
24 | O=S(=O)(c1ccc(-c2ccccc2)cc1)N1CCCC1 | -5.08%
25 | O=C(CCc1ccccc1)Nc1ccc(NC(=O)C2CCCCC2)nc1 | -0.446%
26 | CC(=O)NCCn1c(SCC(=O)Nc2ccc(C)cc2)nc2ccccc2c1=O | -6.19%
27 | COC(=O)c1ccc(CSc2nnc(NC(C)C)s2)cc1 | -1.36%
28 | Cn1cccc1Cc1nnc(SCC(=O)NCc2ccc3c(c2)OCO3)n1CCc1ccccc1 | 7.11%
29 | Cc1ccc(Cn2c(=N)c(S(=O)(=O)c3ccc(C)cc3)cc3c(=O)n4ccccc4nc32)cc1 | 35.5% (active)
30 | COC(=O)c1ccc2nc(-c3ccccc3)c(Cc3ccc(OC)cc3C)n2c1 | 10.9%
31 | CN(C)/C=C(\C#N)C(=O)c1cccnc1Oc1cccc(F)c1 | -0.906%
32 | CCCCNS(=O)(=O)c1ccc(S(=O)(=O)n2cnc3ccccc32)cc1 | 0.725%
33 | O=C1CC2(CCCC2)Oc2ccc(Cl)cc21 | -1.24%
34 | CC1CN(C(=O)c2ccccc2NS(=O)(=O)c2cccc([N+](=O)[O-])c2)CC(C)O1 (stereo not drawn) | 4.4%
35 | COc1cccc(CNCCc2c[nH]c3ccccc23)c1OCc1ccccc1F | -4.86%
36 | Cc1cc(C(=O)CSc2nc(N)cc(=O)[nH]2)c(C)n1CCc1ccc(Cl)cc1 | 45.2% (active)
37 | COc1ccc(C2(CNC(=O)C(c3ccccc3)c3ccccc3)CCOCC2)cc1OC | -2.03%
38 | O=C(Nc1ccc(C(=O)O)cc1)/C(=C\c1ccccc1)NC(=O)c1ccc(Br)cc1 | -2.9%
39 | Cc1ccc(Cl)c(NC(=O)CN(C)CC(=O)Nc2ccc(F)c(F)c2F)c1Cl | 2.14%
40 | O=C(COc1nc2ccccc2nc1N1CCOCC1)NCC(F)(F)F | -2.03%

Row | SMILES | inhibition
41 | C/C=C(/C)C(=O)OC1Cc2c(ccc3ccc(=O)oc23)OC1(C)C (stereo not drawn) | -4.64%
42 | COc1ccc(S(=O)(=O)N2CCC(C(=O)OCC(=O)c3ccccc3)CC2)cc1[N+](=O)[O-] | -4.05%
43 | COC(=O)c1cc(Oc2ccc(S(=O)(=O)N3CCOCC3)cc2[N+](=O)[O-])cc(C(=O)OC)c1 | 1.67%
44 | COc1ccccc1N(CC(=O)Nc1ccc(C)cc1Cl)S(=O)(=O)c1cccs1 | -10.3%
45 | CN(CC(=O)N1CCN(c2ccccc2)CC1)S(=O)(=O)c1cccs1 | -2.17%
46 | COc1ccc(Br)cc1/C=N/Nc1ccc(S(=O)(=O)Nc2ccccc2C(=O)O)cc1[N+](=O)[O-] | 37.4% (active)
47 | Cc1ccc(C(=O)NNC(=O)CSc2nnc3ccccn23)cc1 | -1.33%
48 | Cc1cc(C(=O)CSc2nc(N)cc(=O)[nH]2)c(C)n1-c1cccc(F)c1 | 23.5%
49 | Cc1cccn2c(CN(C)C3CCCc4ccccc43)c(C(=O)N3CCOCC3)nc12 (stereo not drawn) | -3.79%
50 | COc1ccc(/C(=N\O)c2nccc3cc(OC)c(OC)cc23)cc1OC | -0.658%
51 | CCc1ccc2c(c1)C1(NN=C(c3ccccc3)S1)C(=O)N2 (stereo not drawn) | 3.11%
52 | c1ccc(-c2nccc(-c3ccc(-n4cnc5ccccc54)cc3)n2)nc1 | 65.6% (active)
53 | COc1cccc2sc(NNC(=O)c3nc4ccccc4s3)nc12 | 36.6% (active)
54 | COCCCn1c(=O)/c(=C/c2ccccc2OC(C)C)s/c1=C(\C#N)C(=O)Nc1ccc(C(=O)O)cc1 | 32% (active)
55 | Oc1ccc(-c2cccc(-c3ccc(O)cc3)c2)cc1 | 0.612%
56 | Cn1cncc1C#Cc1c(-c2ccsc2)sc2ccccc12 | 30% (active)
57 | Cc1nn(-c2ccc(F)cc2)c(Cl)c1/C=C(/CCC(=O)O)c1nc2ccccc2s1 | 6.39%
58 | CCOc1ccccc1C1CC(c2ccc(Cl)cc2)Nc2nc(N)nn21 (stereo not drawn) | 9.48%
